Test results taken from PubChem BioAssay (NCATS).
Values joined by “and” are separate entries in the source; they are usually repeats but may differ in a detail not shown here. Equal values may be shown once. Records with an inconclusive call do not appear. A call without a number means that no potency is given here. Active and inactive are the calls of the source. Unless noted, the call rests on the fitted dose curve; in most records, active means well fitted curve in the direction sought with a large enough effect; inconclusive means small, poorly fitted or top-dose-only effect, or another doubt; inactive means no such curve, though single readings can be large; an effect the other way counts as inactive or inconclusive.

Assays:
[1] = target: Nuclear receptor subfamily 1 group I member 3 (Homo sapiens) (UniProt Q14994); test: Primary qHTS for antagonist of constitutive androstane receptor (CAR) against the NCATS DSHEA and TCM libraries (AID 1794836); further: series mostly up to about 40 µM
Sequence of Nuclear receptor subfamily 1 group I member 3 (Homo sapiens) (Q14994 whole entry, looked up): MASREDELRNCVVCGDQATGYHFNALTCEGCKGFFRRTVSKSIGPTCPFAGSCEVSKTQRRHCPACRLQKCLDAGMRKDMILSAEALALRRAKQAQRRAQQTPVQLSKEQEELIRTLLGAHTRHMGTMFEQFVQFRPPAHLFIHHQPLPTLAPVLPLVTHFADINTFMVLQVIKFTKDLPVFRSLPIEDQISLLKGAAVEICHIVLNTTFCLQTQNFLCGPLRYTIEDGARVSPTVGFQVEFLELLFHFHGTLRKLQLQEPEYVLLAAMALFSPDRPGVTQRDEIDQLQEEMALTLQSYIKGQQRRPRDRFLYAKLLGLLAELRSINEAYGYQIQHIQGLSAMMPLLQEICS
How it was run: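 HepG2 cells stably carrying hCAR and a CYP2B6 luciferase reporter (2,500 cells/well) attached for 5 h, then received compounds with 48 uM CITCO for 24 h at 37C. ONE-Glo luminescence read antagonism; CellTiter-Fluor (405/540 nm) gave viability.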

[2] = target: Cytochrome P450 3A4 (Homo sapiens) (UniProt P08684); test: qHTS Assay for Activators of Cytochrome P450 3A4 (AID 885); further: nearly all actives have a fitted effect of over 65% in size
Sequence of Cytochrome P450 3A4 (Homo sapiens) (P08684 whole entry, looked up): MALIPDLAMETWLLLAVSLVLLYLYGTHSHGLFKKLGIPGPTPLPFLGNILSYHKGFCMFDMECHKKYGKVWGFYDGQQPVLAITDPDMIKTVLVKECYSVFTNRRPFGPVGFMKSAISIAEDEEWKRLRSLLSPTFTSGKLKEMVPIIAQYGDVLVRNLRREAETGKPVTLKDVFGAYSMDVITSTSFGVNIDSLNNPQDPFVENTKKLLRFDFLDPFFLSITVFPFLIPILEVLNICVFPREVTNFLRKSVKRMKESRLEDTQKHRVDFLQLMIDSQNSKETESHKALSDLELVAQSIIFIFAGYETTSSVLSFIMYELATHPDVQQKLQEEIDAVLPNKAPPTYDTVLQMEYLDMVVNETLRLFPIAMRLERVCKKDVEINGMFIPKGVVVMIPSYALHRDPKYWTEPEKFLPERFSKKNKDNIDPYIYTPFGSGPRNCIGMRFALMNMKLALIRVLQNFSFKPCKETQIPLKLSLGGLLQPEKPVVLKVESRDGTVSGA
How it was run: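 Luminescent readout of luciferin formed from 25 uM Luciferin-PPXE (KM level) by 20 nM CYP3A4 in 200 mM KPO4, with 60 min NADPH-driven reaction at room temperature after 10 min compound exposure. Ketoconazole (57 uM) defined 100% inhibition.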

[3] = qHTS for differential inhibitors of proliferation of Plasmodium falciparum line W2 (AID 1883); settings: Potency: Plasmodium falciparum W2 proliferation inhibition;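 further: potency means the concentration at half of the fitted maximal effect; parasites grown with compound for 72 h before lysis and staining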
[4] = qHTS for differential inhibitors of proliferation of Plasmodium falciparum line HB3 (AID 1886); settings: Potency: Plasmodium falciparum HB3 proliferation inhibition;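 further: potency means the concentration at half of the fitted maximal effect; parasites grown with compound for 72 h before SYBR Green readout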
[5] = target: Chromobox protein homolog 1 (Homo sapiens) (UniProt P83916); test: qHTS Validation Assay for Inhibitors of HP1-beta Chromodomain Interactions with Methylated Histone Tails (AID 488953); further: potency means the concentration at half of the fitted maximal effect; nearly all actives have a fitted effect of over 50% in size
Sequence of Chromobox protein homolog 1 (Homo sapiens) (P83916 whole entry, looked up): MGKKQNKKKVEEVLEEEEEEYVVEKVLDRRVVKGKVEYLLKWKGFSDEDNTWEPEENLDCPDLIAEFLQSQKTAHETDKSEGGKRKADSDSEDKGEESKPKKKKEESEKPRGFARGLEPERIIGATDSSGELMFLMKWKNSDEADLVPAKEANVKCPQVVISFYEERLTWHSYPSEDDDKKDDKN
How it was run: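 Compounds pinned into a preassembled complex of HP1-beta and trimethyl-K9 histone H3(1-18) biotin peptide (50 nM each; PBS pH 7.4, 0.01% Tween-20). After 30 min, bead-based AlphaScreen detection followed.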

[6] = target: Glutathione peroxidase 1 (Homo sapiens) (UniProt P07203); test: Primary qHTS Assay for Inhibitors of Recombinant Selenoprotein Glutathione Peroxidase 1 (GPX1) (AID 1845191); further: nearly all actives have a fitted effect of over 65% in size
Sequence of Glutathione peroxidase 1 (Homo sapiens) (P07203 whole entry, looked up): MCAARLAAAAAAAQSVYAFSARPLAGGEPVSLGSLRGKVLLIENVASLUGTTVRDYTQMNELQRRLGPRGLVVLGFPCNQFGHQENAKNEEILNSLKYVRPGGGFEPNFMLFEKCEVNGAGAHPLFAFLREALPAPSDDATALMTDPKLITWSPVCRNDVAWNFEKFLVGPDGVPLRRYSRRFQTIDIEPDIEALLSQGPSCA
How it was run: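 GPX1 10 nM, GR 100 nM, GSH 1 mM, NADPH 0.5 mM, CHP 0.5 mM (final). 30-min cpd preincubation, RT. Ex340/Em450 read t=0, t=15 min.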

[7] = qHTS for differential inhibitors of proliferation of Plasmodium falciparum line 3D7 (AID 1876); further: potency means the concentration at half of the fitted maximal effect
[8] = target: Androgen receptor (Homo sapiens) (UniProt P10275); test: qHTS assay for small molecule agonists of androgen receptor signaling (AID 588515; active means well fitted curve in the direction sought with a large enough effect in the signal ratio, with a control signal flat; the % refers to the signal ratio); settings: AR-UAS-bla HEK293, beta-lactamase ratio, agonist 16 h; stronger effect = higher value
Sequence of Androgen receptor (Homo sapiens) (P10275 whole entry, looked up): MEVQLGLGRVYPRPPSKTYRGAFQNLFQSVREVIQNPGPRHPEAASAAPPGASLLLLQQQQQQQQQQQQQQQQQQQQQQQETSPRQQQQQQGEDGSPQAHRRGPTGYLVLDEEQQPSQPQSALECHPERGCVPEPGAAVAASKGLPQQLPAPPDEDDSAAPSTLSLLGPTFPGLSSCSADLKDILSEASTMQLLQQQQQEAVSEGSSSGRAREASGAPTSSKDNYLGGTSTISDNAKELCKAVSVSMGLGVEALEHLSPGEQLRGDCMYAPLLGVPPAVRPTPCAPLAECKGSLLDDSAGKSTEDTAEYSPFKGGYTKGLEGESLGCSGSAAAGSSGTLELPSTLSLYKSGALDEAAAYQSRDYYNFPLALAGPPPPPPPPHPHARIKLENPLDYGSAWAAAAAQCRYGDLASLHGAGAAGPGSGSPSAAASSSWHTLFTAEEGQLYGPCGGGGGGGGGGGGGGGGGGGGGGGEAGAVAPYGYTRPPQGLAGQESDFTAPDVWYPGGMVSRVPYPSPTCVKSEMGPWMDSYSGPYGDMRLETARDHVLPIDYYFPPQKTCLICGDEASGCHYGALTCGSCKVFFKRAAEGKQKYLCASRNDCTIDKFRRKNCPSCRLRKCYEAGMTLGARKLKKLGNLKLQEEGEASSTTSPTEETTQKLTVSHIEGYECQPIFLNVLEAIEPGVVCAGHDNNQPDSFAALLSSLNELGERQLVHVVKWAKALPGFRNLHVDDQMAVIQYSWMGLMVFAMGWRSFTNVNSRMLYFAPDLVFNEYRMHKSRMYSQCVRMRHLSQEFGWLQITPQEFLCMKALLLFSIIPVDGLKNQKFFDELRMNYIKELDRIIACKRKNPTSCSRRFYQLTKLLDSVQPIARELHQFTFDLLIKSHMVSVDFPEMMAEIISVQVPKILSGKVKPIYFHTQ
How it was run: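 Stimulation of an AR-responsive β-lactamase reporter in GripTite HEK293 cells was measured after 16 h compound exposure at 37 °C, via CCF4 fluorescence after 2 h RT. EC50 from Hill fits, normalized to R1881 at 30 nM.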

[9] = target: Androgen receptor (Homo sapiens) (UniProt P10275); test: qHTS assay for small molecule antagonists of androgen receptor signaling (AID 588516; active means well fitted curve in the direction sought with a large enough effect in the signal ratio, with a control signal flat, not every such curve was filed as active; the % refers to the signal ratio)
How it was run: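 AR-UAS-bla GripTite HEK 293 cells (2000/well) treated with compound titrations plus 10 nM R1881 for 16 h at 37C. Beta-lactamase read by CCF4 FRET (460/530 nm); IC50 from Hill fits, normalized to R1881 and DMSO control wells.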

[10] = target: Bile acid receptor (Homo sapiens) (UniProt Q96RI1); test: qHTS assay for small molecule agonists of farnesoid X receptor signaling (AID 588527; calls by dose curve; further: series mostly up to about 77 µM); settings: HEK293T FXR-UAS-bla, beta-lactamase ratio, 16 h; stronger effect = higher value
Sequence of Bile acid receptor (Homo sapiens) (Q96RI1 whole entry, looked up): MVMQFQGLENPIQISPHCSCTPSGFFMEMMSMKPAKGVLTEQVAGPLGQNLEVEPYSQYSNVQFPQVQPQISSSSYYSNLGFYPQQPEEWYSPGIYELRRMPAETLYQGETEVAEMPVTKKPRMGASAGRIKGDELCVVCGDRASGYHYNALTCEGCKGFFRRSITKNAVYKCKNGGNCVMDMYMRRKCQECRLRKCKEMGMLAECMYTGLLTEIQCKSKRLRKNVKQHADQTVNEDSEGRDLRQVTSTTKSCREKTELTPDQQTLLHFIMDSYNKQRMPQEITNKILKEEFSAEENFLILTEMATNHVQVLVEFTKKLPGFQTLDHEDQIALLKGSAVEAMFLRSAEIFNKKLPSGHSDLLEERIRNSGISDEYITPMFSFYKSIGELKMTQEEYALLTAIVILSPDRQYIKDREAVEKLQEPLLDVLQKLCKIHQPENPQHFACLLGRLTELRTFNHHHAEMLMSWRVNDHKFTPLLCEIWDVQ
How it was run: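 Agonist-mode beta-lactamase reporter in GeneBLAzer FXR-UAS-bla HEK293T cells, titration up to 92 uM, 16 h exposure at 37 C, CCF4 fluorescence. Response scaled to DMSO (0%) and 100 uM chenodeoxycholic acid (100%), then Hill-fitted for EC50 and efficacy.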

[11] = target: Glucocorticoid receptor (Homo sapiens) (UniProt P04150); test: qHTS assay for small molecule antagonists of glucocorticoid receptor signaling (AID 588533; active means well fitted inhibition curve with a large enough effect in the signal ratio, with a control signal flat, not every such curve was filed as active; the % refers to the signal ratio;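 further: cells stimulated with 2 nM dexamethasone as agonist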)
Sequence of Glucocorticoid receptor (Homo sapiens) (P04150 whole entry, looked up): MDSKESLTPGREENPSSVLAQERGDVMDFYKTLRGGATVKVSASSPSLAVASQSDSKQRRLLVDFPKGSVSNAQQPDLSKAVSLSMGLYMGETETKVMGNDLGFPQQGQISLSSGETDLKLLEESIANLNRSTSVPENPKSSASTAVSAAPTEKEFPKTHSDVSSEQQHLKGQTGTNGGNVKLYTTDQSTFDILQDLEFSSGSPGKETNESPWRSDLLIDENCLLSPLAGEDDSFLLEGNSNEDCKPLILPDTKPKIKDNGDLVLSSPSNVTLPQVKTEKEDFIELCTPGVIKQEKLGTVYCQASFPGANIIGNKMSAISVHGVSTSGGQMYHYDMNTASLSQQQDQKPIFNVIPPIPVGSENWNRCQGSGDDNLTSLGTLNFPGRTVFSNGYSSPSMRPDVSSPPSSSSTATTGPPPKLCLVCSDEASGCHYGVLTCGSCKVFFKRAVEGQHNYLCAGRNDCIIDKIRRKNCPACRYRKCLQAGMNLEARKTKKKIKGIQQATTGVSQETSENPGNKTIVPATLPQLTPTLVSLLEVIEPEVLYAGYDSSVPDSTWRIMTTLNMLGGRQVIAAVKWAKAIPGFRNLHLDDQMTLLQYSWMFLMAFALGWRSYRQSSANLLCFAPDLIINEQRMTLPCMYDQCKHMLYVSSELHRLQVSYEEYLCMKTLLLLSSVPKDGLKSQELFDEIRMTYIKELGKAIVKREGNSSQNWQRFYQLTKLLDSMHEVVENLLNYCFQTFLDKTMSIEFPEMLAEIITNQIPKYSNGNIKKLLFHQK
How it was run: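 Antagonist-mode qHTS: compound titrations added to GRE-bla HeLa cells, then dexamethasone 2 nM final; 18 h, 37 C. CCF4 FRET fluorescence normalized to dexamethasone and DMSO; IC50 from Hill fit.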

[12] = qHTS assay to identify small molecules that stimulate interleukin-8 (IL-8) secretion (AID 651758; active means well fitted activation curve with a large enough effect in the signal ratio; the % refers to the signal ratio)
How it was run: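 Quantitative HTS in THP-1 monocytic cells at 2000 cells per well, with 16 hrs compound incubation at 37 C. IL-8 in the medium was then quantified by HTRF immunoassay, read after 1-3 hrs at room temperature.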

[13] = qHTS drug screen for cell cycle checkpoint inhibitors in PARPi-resistant BRCA-mutant ovarian cancer cell lines. (AID 1963452; calls by dose curve); settings: PEO1/OlaR viability, CellTiter-Glo luminescence, 96 h, stronger effect = lower value
How it was run: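 PEO1, PEO4 and PEO1/OlaR ovarian cancer cells, 600 per well, exposed 96 h at 37C to a dilution series. Viability read by CellTiter-Glo luminescence, normalized to DMSO and empty wells; activity summarized as Z-AUC.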

Q: Which Potency [1] does the source give for `O=C(O[C@@H]1Cc2c(O)cc(O)cc2O[C@@H]1c1ccc(O)c(O)c1)c1cc(O)c(O)c(O)c1` here?
A: inactive

Q: Which Potency [1] does the source give for `O=C(/C=C/c1ccc(O)c(O)c1)OC1[C@H](O)CC(O)(C(=O)O)C[C@@H]1O` (stereo partly specified) here?
A: inactive

Q: Which Potency [1] does the source give for `O=C(/C=C/c1ccc(O)c(O)c1)O[C@H]1[C@H](O)C[C@](O)(C(=O)O)C[C@H]1OC(=O)/C=C/c1ccc(O)c(O)c1` here?
A: inactive

Q: For `O=C(/C=C/c1ccc(O)c(O)c1)O[C@@H]1CC(C(=O)O)=C[C@@H](O)[C@H]1O`, which Potency [1] is on record?
A: inactive

Q: Which Potency [1] does the source give for `COc1ccc2ccc(=O)oc2c1` here?
A: inactive

Q: For `C=C1C[C@@]23CC[C@H]4[C@](C)(CCC[C@]4(C)C(=O)O[C@@H]4O[C@H](CO)[C@@H](O)[C@H](O)[C@H]4O)[C@@H]2CC[C@]1(O[C@H]1O[C@@H](CO)[C@H](O)[C@@H](O)[C@@H]1O)C3`, which Potency [1] is on record?
A: inactive

Q: For `Oc1cccc(O)c1O`, which Potency [1] is on record?
A: inactive

Q: With `CCC(/C=C/[C@@H](C)[C@H]1CCC2C3CC=C4C[C@@H](O)CC[C@]4(C)C3CC[C@@]21C)C(C)C` (stereo partly specified) as the compound, how does the Potency [1] read?
A: inactive

Q: For `O=C(OCC1=C[C@@H](O)[C@@H]2C=CO[C@@H](O[C@@H]3O[C@H](CO)[C@@H](O)[C@H](O)[C@H]3O)[C@H]12)c1ccc(O)cc1`, which Potency [1] is on record?
A: inactive

Q: Which Potency [1] does the source give for `Oc1cc(O)c2c(c1)O[C@@H](c1cc(O)c(O)c(O)c1)[C@H](O)C2` here?
A: inactive

Q: Which Potency [1] does the source give for `C=C1CC[C@H](O)C/C1=C\C=C1/CCC[C@]2(C)[C@@H]([C@H](C)CC[C@H](C)C(C)C)CC[C@@H]12` here?
A: inactive

Q: For `CCCCCCCCC[C@@H](O)CC(=O)CCc1ccc(O)c(OC)c1`, which Potency [1] is on record?
A: inactive

Q: Which Potency [1] does the source give for `O=C(OC[C@H]1O[C@@H](OC(=O)c2cc(O)c(O)c(O)c2)[C@H](OC(=O)c2cc(O)c(O)c(O)c2)[C@@H](OC(=O)c2cc(O)c(O)c(O)c2)[C@@H]1OC(=O)c1cc(O)c(O)c(O)c1)c1cc(O)c(O)c(O)c1` here?
A: inactive

Q: With `CC(C)=CCC[C@](C)(O[C@@H]1O[C@H](CO[C@@H]2O[C@H](CO)[C@@H](O)[C@H](O)[C@H]2O)[C@@H](O)[C@H](O)[C@H]1O)C1CC[C@]2(C)[C@@H]1[C@H](O)CC1[C@@]3(C)CC[C@H](O[C@@H]4O[C@H](CO)[C@@H](O)[C@H](O)[C@H]4O[C@@H]4O[C@H](CO)[C@@H](O)[C@H](O)[C@H]4O)C(C)(C)[C@@H]3CC[C@]12C` (stereo partly specified) as the compound, how does the activity change, negative = inhibition [1] read?
A: -31.6% [at 8.32 µM] (inactive)

Q: With `CC(=O)O[C@H]1[C@H](O[C@H]2CC[C@]34C[C@]35CC[C@]3(C)[C@@H]([C@@]6(C)CC[C@@H](C(C)(C)O)O6)[C@@H](O)C[C@@]3(C)[C@@H]5C[C@H](O[C@@H]3O[C@H](CO)[C@@H](O)[C@H](O)[C@H]3O)[C@H]4C2(C)C)OC[C@@H](O)[C@@H]1O` as the compound, how does the Potency [1] read?
A: inactive

Q: With `C=C1C[C@@]23CC[C@H]4[C@@](C)(CCC[C@@]4(C)C(=O)O[C@@H]4O[C@H](CO)[C@@H](O)[C@H](O)[C@H]4O)[C@@H]2CC[C@]1(O[C@@H]1O[C@H](CO)[C@@H](O)[C@H](O[C@@H]2O[C@H](CO)[C@@H](O)[C@H](O)[C@H]2O)[C@H]1O[C@@H]1O[C@@H](C)[C@H](O)[C@@H](O)[C@H]1O)C3` as the compound, how does the Potency [1] read?
A: inactive

Q: With `COc1cc(/C=C/c2ccccc2)oc(=O)c1` as the compound, how does the Potency [1] read?
A: inactive

Q: With `O[C@@H]1[C@@H](O)[C@H](OC/C=C/c2ccccc2)O[C@H](CO[C@@H]2OC[C@H](O)[C@H](O)[C@H]2O)[C@H]1O` as the compound, how does the Potency [1] read?
A: inactive

Q: For `C[C@@H]1CC[C@]2(C)CC[C@]3(C)C(=CC(=O)C4[C@@]5(C)CC[C@@H](O)[C@](C)(C(=O)O)C5CC[C@]43C)C2[C@H]1C` (stereo partly specified), which Potency [1] is on record?
A: inactive

Q: For `O=c1ccc2ccc(O)cc2o1`, which Potency [1] is on record?
A: inactive

Q: With `C=C[C@](C)(O)CCC=C(C)C` as the compound, how does the Potency [1] read?
A: inactive

Q: Which Potency [1] does the source give for `C=C(C)C1CC=C(C)C(O)C1` (stereo unspecified) here?
A: inactive

Q: Which Potency [2] does the source give for `COc1cc(OC)c(/C=C2/C(=O)Nc3ccccc32)c(OC)c1` here?
A: inactive

Q: And the Potency [3]?
A: 12.6 µM (active)

Q: What about the Potency [4] of the same compound?
A: 11.2 µM (active)

Q: And the Potency [5]?
A: 31.6 µM (active)

Q: For `CCCCOC(=O)c1ccnc2cc(C(OCCN3CCCCC3)c3ccccc3C)sc12` (stereo unspecified), which Potency [6] is on record?
A: inactive

Q: For `O=C(O)c1ccnc2cc(C(OCCN3CCC(F)(F)CC3)c3ccccc3Cl)[nH]c12` (stereo unspecified), which Potency [6] is on record?
A: inactive

Q: Which results are given for `CN1C[C@H](C(=O)N[C@]2(C)O[C@@]3(O)C4CCCN4C(=O)[C@H](Cc4ccccc4)N3C2=O)C[C@@H]2c3cccc4[nH]cc(c34)C[C@H]21` (stereo partly specified)?
A: Potency [7]: 2 µM (active); Potency [3]: 1.41 µM (active); Potency [4]: 0.891 µM (active)

Q: Which results are given for `c1ccc(-c2ccccc2)cc1`?
A: activation [8]: -1.76% (inactive) and -0.536% (inactive); Potency [9]: inactive; activation [10]: -2.99% (inactive) and -4% (inactive); Potency [11]: inactive; Potency [12]: inactive

Q: Which Potency [7] does the source give for `CC(=O)O[C@H]1C[C@@H]2CCC3C(CC[C@@]4(C)[C@H]3C[C@H]([N+]3(C)CCCCC3)[C@@H]4OC(C)=O)[C@@]2(C)C[C@@H]1[N+]1(C)CCCCC1` (stereo partly specified) here?
A: 11.2 µM (active)

Q: What does the source list for `CCN(CC)c1ccccc1`?
A: activation [8]: 12.2% (inactive); Potency [9]: inactive; activation [10]: -2.77% (inactive); Potency [11]: inactive

Q: Which Potency [6] does the source give for `CN1[C@@H]2CC(O)C[C@H]1[C@@H]1O[C@@H]12` (stereo partly specified) here?
A: inactive

Q: What about the Z-AUC [13] of the same compound?
A: 0.552 (inactive)

Q: And the Z-AUC ([13]; measured here: PEO1 parental Z-AUC)?
A: 0.772

Q: And the Z-AUC ([13]; measured here: PEO4 Z-AUC)?
A: 1.01

Q: Which Potency [1] does the source give for `C[S+](CC[C@H](N)C(=O)O)C[C@H]1O[C@@H](n2cnc3c(N)ncnc32)[C@H](O)[C@@H]1O` (stereo partly specified) here?
A: inactive

Q: With `S=C(S)N1CCCC1` as the compound, how does the Potency [2] read?
A: inactive

Q: And the Potency [7]?
A: 3.16 µM (active)

Q: And the Potency [3]?
A: 11.2 µM (active)

Q: And the Potency [4]?
A: 2.51 µM (active)

Q: And the Potency [5]?
A: 44.7 µM (active)
